# Experiments:
# Settings in all cases: concentration: 1 μM, replicates: in singlicate; n = 1
# MST1 = system: T1, MST1
# T1 construct: gene STK4
# MST2 = system: T2, MST2
# T2 construct: gene STK3
# MST3 = system: T3, MST3
# T3 construct: gene STK24
# MST4 = system: MST4
# MTOR = system: MTOR
# MUSK = system: MUSK
# MYLK2 = system: MYLK2
# MYLK4 = system: MYLK4
# MYLK = system: MYLK
# MYO3A = system: MYO3A
# MYO3B = system: MYO3B
# NDR1 = system: T4, NDR1
# T4 construct: gene STK38
# NDR2 = system: NDR2
# NEK10 = system: NEK10
# NEK11 = system: NEK11
# NEK1 = system: NEK1
# NEK2 = system: NEK2
# NEK3 = system: NEK3
# NEK4 = system: NEK4
# NEK5 = system: NEK5
# 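Also: KINOMEscan kinase panel screen.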
structure (smiles),measurement,setting,value
Cl.Nc1ncnc2occ(-c3ccc(NC(=O)Nc4cc(C(F)(F)F)ccc4F)cc3)c12 [SB-707548],%Inh,MST1,50%
same,%Inh,MST2,26%
same,%Inh,MST3,52%
same,%Inh,MST4,8%
same,%Inh,MTOR,16%
same,%Inh,MUSK,100%
same,%Inh,MYLK2,37%
same,%Inh,MYLK4,26%
same,%Inh,MYLK,21%
same,%Inh,MYO3A,96.6%
same,%Inh,MYO3B,57%
same,%Inh,NDR1,29%
same,%Inh,NDR2,40%
same,%Inh,NEK10,1%
same,%Inh,NEK11,0%
same,%Inh,NEK1,40%
same,%Inh,NEK2,37%
same,%Inh,NEK3,1%
same,%Inh,NEK4,5%
same,%Inh,NEK5,30%
Fc1ccc(-c2ncn(CCCN3CCOCC3)c2-c2cccnc2)cc1 [SB-211743],%Inh,MST1,12%
same,%Inh,MST2,40%
same,%Inh,MST3,0%
same,%Inh,MST4,0%
same,%Inh,MTOR,0%
same,%Inh,MUSK,20%
same,%Inh,MYLK2,1%
same,%Inh,MYLK4,0%
same,%Inh,MYLK,0%
same,%Inh,MYO3A,0%
same,%Inh,MYO3B,17%
same,%Inh,NDR1,33%
same,%Inh,NDR2,10%
same,%Inh,NEK10,14%
same,%Inh,NEK11,0%
same,%Inh,NEK1,0%
same,%Inh,NEK2,0%
same,%Inh,NEK3,15%
same,%Inh,NEK4,0%
same,%Inh,NEK5,0%
CC(C)Oc1ccc2c(-c3ccnc(Nc4ccc(N5CCN(C)CC5)cc4)n3)cnn2n1 [GW696155],%Inh,MST1,0%
same,%Inh,MST2,0%
same,%Inh,MST3,59%
same,%Inh,MST4,16%
same,%Inh,MTOR,27%
same,%Inh,MUSK,42%
same,%Inh,MYLK2,61%
same,%Inh,MYLK4,99.6%
same,%Inh,MYLK,17%
same,%Inh,MYO3A,30%
same,%Inh,MYO3B,0%
same,%Inh,NDR1,86%
same,%Inh,NDR2,52%
same,%Inh,NEK10,97.6%
same,%Inh,NEK11,86%
same,%Inh,NEK1,86%
same,%Inh,NEK2,93.3%
same,%Inh,NEK3,98.5%
same,%Inh,NEK4,10%
same,%Inh,NEK5,100%
CC(=O)Nc1ccc(COc2ccc(Nc3ccnc4cc(-c5ccccn5)ccc34)cc2)cc1.Cl [GW440148],%Inh,MST1,0%
same,%Inh,MST2,30%
same,%Inh,MST3,22%
same,%Inh,MST4,0%
same,%Inh,MTOR,13%
same,%Inh,MUSK,8%
same,%Inh,MYLK2,3%
same,%Inh,MYLK4,16%
same,%Inh,MYLK,13%
same,%Inh,MYO3A,27%
same,%Inh,MYO3B,2%
same,%Inh,NDR1,20%
same,%Inh,NDR2,37%
same,%Inh,NEK10,3%
same,%Inh,NEK11,0%
same,%Inh,NEK1,0%
same,%Inh,NEK2,8%
same,%Inh,NEK3,6%
same,%Inh,NEK4,0%
same,%Inh,NEK5,10%
CSc1ccc(-c2cc3ncnc(SCC(=O)O)c3s2)cc1,%Inh,MST1,13%
same,%Inh,MST2,20%
same,%Inh,MST3,22%
same,%Inh,MST4,7%
same,%Inh,MTOR,36%
same,%Inh,MUSK,0%
same,%Inh,MYLK2,0%
same,%Inh,MYLK4,9%
same,%Inh,MYLK,0%
same,%Inh,MYO3A,0%
same,%Inh,MYO3B,1%
same,%Inh,NDR1,1%
same,%Inh,NDR2,0%
same,%Inh,NEK10,26%
same,%Inh,NEK11,0%
same,%Inh,NEK1,2%
same,%Inh,NEK2,0%
same,%Inh,NEK3,31%
same,%Inh,NEK4,0%
same,%Inh,NEK5,0%
COC(=O)Nc1nc2cc(Oc3ccc(NC(=O)Nc4cc(F)ccc4F)cc3)ccc2[nH]1.Cl [GW701424],%Inh,MST1,0%
same,%Inh,MST2,0%
same,%Inh,MST3,6%
same,%Inh,MST4,0%
same,%Inh,MTOR,15%
same,%Inh,MUSK,99.1%
same,%Inh,MYLK2,0%
same,%Inh,MYLK4,0%
same,%Inh,MYLK,0%
same,%Inh,MYO3A,33%
same,%Inh,MYO3B,0%
same,%Inh,NDR1,26%
same,%Inh,NDR2,0%
same,%Inh,NEK10,8%
same,%Inh,NEK11,7%
same,%Inh,NEK1,0%
same,%Inh,NEK2,0%
same,%Inh,NEK3,0%
same,%Inh,NEK4,0%
same,%Inh,NEK5,3%
Fc1ccc(-c2ncn(CCCN3CCOCC3)c2-c2ccccn2)cc1 [SB-211742],%Inh,MST1,2%
same,%Inh,MST2,32%
same,%Inh,MST3,9%
same,%Inh,MST4,0%
same,%Inh,MTOR,27%
same,%Inh,MUSK,0%
same,%Inh,MYLK2,3%
same,%Inh,MYLK4,0%
same,%Inh,MYLK,0%
same,%Inh,MYO3A,0%
same,%Inh,MYO3B,10%
same,%Inh,NDR1,13%
same,%Inh,NDR2,0%
same,%Inh,NEK10,0%
same,%Inh,NEK11,0%
same,%Inh,NEK1,0%
same,%Inh,NEK2,7%
same,%Inh,NEK3,28%
same,%Inh,NEK4,0%
same,%Inh,NEK5,16%
CNc1ncnc2[nH]ncc12 [SKF-18355],%Inh,MST1,36%
same,%Inh,MST2,0%
same,%Inh,MST3,0%
same,%Inh,MST4,0%
same,%Inh,MTOR,17%
same,%Inh,MUSK,14%
same,%Inh,MYLK2,3%
same,%Inh,MYLK4,5%
same,%Inh,MYLK,0%
same,%Inh,MYO3A,0%
same,%Inh,MYO3B,34%
same,%Inh,NDR1,46%
same,%Inh,NDR2,23%
same,%Inh,NEK10,16%
same,%Inh,NEK11,0%
same,%Inh,NEK1,0%
same,%Inh,NEK2,0%
same,%Inh,NEK3,26%
same,%Inh,NEK4,0%
same,%Inh,NEK5,0%
O=C(NOCC1CC1)c1ccc(F)c(F)c1Nc1ccc(I)cc1Cl,%Inh,MST1,0%
same,%Inh,MST2,0%
same,%Inh,MST3,4%
same,%Inh,MST4,0%
same,%Inh,MTOR,28%
same,%Inh,MUSK,0%
same,%Inh,MYLK2,0%
same,%Inh,MYLK4,0%
same,%Inh,MYLK,0%
same,%Inh,MYO3A,0%
same,%Inh,MYO3B,0%
same,%Inh,NDR1,0%
same,%Inh,NDR2,0%
same,%Inh,NEK10,0%
same,%Inh,NEK11,0%
same,%Inh,NEK1,0%
same,%Inh,NEK2,0%
same,%Inh,NEK3,26%
same,%Inh,NEK4,0%
same,%Inh,NEK5,0%
O=C(NCCNc1ccnc(Nc2ccc(F)cc2)n1)c1cc2ccccc2s1 [GSK1379874],%Inh,MST1,0%
same,%Inh,MST2,0%
same,%Inh,MST3,0%
same,%Inh,MST4,0%
same,%Inh,MTOR,8%
same,%Inh,MUSK,0%
same,%Inh,MYLK2,0%
same,%Inh,MYLK4,0%
same,%Inh,MYLK,15%
same,%Inh,MYO3A,0%
same,%Inh,MYO3B,0%
same,%Inh,NDR1,0%
same,%Inh,NDR2,0%
same,%Inh,NEK10,7%
same,%Inh,NEK11,0%
same,%Inh,NEK1,0%
same,%Inh,NEK2,0%
same,%Inh,NEK3,4%
same,%Inh,NEK4,0%
same,%Inh,NEK5,0%
